The source of these data is PubChem BioAssay (NCI).

Structures are written as SMILES. The panel holds about 83,000 compounds, 20% with a hit somewhere; the sample as a whole holds those more often.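 Cell lines were cultured in 96-well plates, exposed to a single compound concentration, and assessed for percent growth 48 hours later.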 Values without a mark were called inactive. The source made the active and inactive calls. Rule for the calls: active = growth percent below 10; inactive = the rest.

Assay in all cases: NCI-60 one-dose screen, 48 h (100 = growth as untreated, 0 = no growth, -100 = all killed)
In assay [1] the test system is NCI-H23 lung. To be noted: 10 µM unless noted.
Assay [2] relates to NCI-H226 lung. To be noted: 10 µM unless noted.
Assay [3] deals with NCI-H322M lung. As to conditions: 10 µM unless noted.
The subject of assay [4] is HOP-62 NSCLC. To be noted: 10 µM unless noted.
Assay [5] concerns NCI-H460 lung. To be noted: 10 µM unless noted.
For assay [6], the system named is HOP-92 NSCLC. As to conditions: 10 µM.
The subject of assay [7] is NCI-H522 lung. As to conditions: 10 µM unless noted.
In assay [8] the test system is A549/ATCC NSCLC. As to conditions: 10 µM unless noted.
The subject of assay [9] is 786-0 renal. As to conditions: 10 µM unless noted.
Assay [10] concerns COLO 205 colon. To be noted: 10 µM unless noted.
Assay [11] deals with DU-145 prostate. To be noted: 10 µM unless noted.
The subject of assay [12] is K-562 leukemia. As to conditions: 10 µM unless noted.
The subject of assay [13] is MALME-3M melanoma. To be noted: 10 µM unless noted.
The test system of assay [14] is MDA-MB-231 breast. As to conditions: 10 µM unless noted.
The test system of assay [15] is RXF 393 renal. To be noted: 10 µM unless noted.
Assay [16] deals with SF-268 CNS. To be noted: 10 µM unless noted.
Assay [17] concerns SF-295 CNS. To be noted: 10 µM unless noted.
Assay [18] has as its system SF-539 CNS. To be noted: 10 µM unless noted.
The test system of assay [19] is UACC-257 melanoma. As to conditions: 10 µM unless noted.

As to `COc1ccc(-c2cc(-c3ccc(Cl)cc3)c(C#N)c(=O)n2Cc2ccc(C(=O)O)cc2)cc1`, the growth in assay [1] is 85.9%; in [2] it was 100%; in assay [3], 95.5%; in assay [4], 78.6%; in assay [5], 92.4%; in assay [6], 98.3%. Also, the growth in assay [7] was 28.5%; in assay [8] it was 108%; in assay [9] it was 108%; in assay [10] it was 109%; in assay [11], 112%; in assay [12], 54.3%. The growth in [13] is 52.9%; in assay [14], 95.6%; in assay [15] it was 72.1%; in [16], 67.8%; in assay [17], 68.3%; in assay [18] it was 69.1%. Also, the growth in assay [19] was 83.8%.
For `C[C@H](CCC(=O)NCc1ccc(C(=O)Nc2ccccc2N)cc1)[C@H]1CC[C@H]2[C@@H]3[C@@H](O)C[C@@H]4C[C@H](O)CC[C@]4(C)[C@H]3CC[C@]12C`, the growth is 66.7% in [1]; 57.1% in [2]; 79% in assay [3]; 58.3% in [4]; 60.8% in assay [5]; 69.1% in assay [6]. Besides, the growth was 37.8% in assay [7]; 90.3% in assay [8]; 71.4% in assay [9]; 65.2% in [10]; 84.1% in [11]; 30.6% in [12]. The growth in [13] was 45%; in [14], 49.2%; in assay [15] it was 55.3%; in assay [16], 52.6%; in [17], 69.1%; in assay [18], 55.6%. Besides, in assay [19], the growth is 63.7%.
Consider `COC(=O)/C=C/c1c(C2(C)NC(=O)c3ccccc3N2)c(=O)oc2ccc(Cl)cc12` (configuration not stated), for which the growth is 96.3% in assay [1]; 88.1% in assay [2]; 95.1% in assay [3]; 92.7% in assay [4]; 96.3% in [5]; 88.9% in assay [6]. Further, the growth in assay [7] was 68.3%; in assay [8] it was 95.2%; in assay [9] it was 96.3%; in assay [10] it was 117%; in [11], 102%; in assay [12], 105%. Moreover, the growth was 88.3% in assay [13]; 89.2% in assay [14]; 69.5% in assay [15]; 92.9% in assay [16]; 95.3% in assay [17]; 95.8% in assay [18]. For the same compound, the growth in [19] is 98%.
On to `CS(=O)(=O)c1ncc(-c2ccccc2)cn1`, for which the growth in [1] is 96%; in assay [2], 101%; in assay [3] it was 91.2%; in [4], 100%; in assay [5], 108%; in assay [6] it was 104%. Moreover, the growth in [7] was 86.4%; in assay [8], 94.2%; in assay [9], 109%; in [10], 108%; in [11] it was 104%; in assay [12], 93.3%. For the same compound, the growth in [13] was 104%; in assay [14], 99.8%; in assay [15], 106%; in assay [16] it was 101%; in assay [17], 107%; in [18] it was 94.4%. The growth in assay [19] was 89.7%.
On to `Cc1cc2nc(C(Cl)Cl)nc(-c3cccs3)n2n1`, for which the growth was 10.5% in [1]; 86.7% in [2]; -20.6% (active) in assay [3]; -2.2% (active) in [4]; -39% (active) in [5]; -10.8% (active) in [6]. Also, the growth in [7] was 46.8%; in assay [8], -23.5% (active); in [9], 77.5%; in assay [10] it was -44.3% (active); in assay [11], -26.5% (active); in assay [12], 35.3%. In addition, the growth was 39.7% in assay [13]; 11.2% in assay [14]; -52.9% (active) in assay [15]; 28.9% in assay [16]; -9.21% (active) in assay [17]; 17.5% in assay [18]. The growth in assay [19] was 33.1%.
In the case of `O=C1[C@H]2Cc3c([nH]c4ccccc34)[C@@H](c3ccc(Cl)cc3)N2C(=O)CN1C1CCN(Cc2ccccc2)CC1`, the growth in assay [1] was 73.8%; in assay [2], 49%; in assay [3], 57.1%; in assay [4], 74.8%; in [5], 29.8%; in [6] it was 42.5%. Also, the growth in assay [7] was 81.1%; in [8] it was 43.8%; in assay [9], 64.3%; in [10], 50.6%; in assay [11], 55.2%; in [12], 9.91% (active). The growth in assay [13] is 72.9%; in [14], 55.2%; in [15] it was 41%; in assay [16], 50%; in [17], 64.9%; in assay [18], 63.7%. Also, the growth in [19] is 68%.
Consider `C#Cc1nc(C(=O)NCCC(=O)Nc2ccc(NC(=O)c3ccc(/C=C/C(=O)c4nccn4C)cc3)cc2)cs1`, for which the growth in assay [1] is 33.1%; in assay [2], 74.9%; in [3], 62.2%; in [4], 24.1%; in assay [5] it was 33.9%; in [6], 120%. Besides, the growth in [7] was 14.9%; in [8], 55.8%; in assay [9] it was -59.8% (active); in assay [10] it was 56.1%; in assay [11] it was 21.1%; in [12], 8.97% (active). Also, the growth in [13] was 6.41% (active); in assay [14], 5.11% (active); in assay [15], 45.8%; in assay [16] it was 33.4%; in [17], 55.6%; in [18] it was -89.4% (active). For the same compound, the growth in assay [19] was 78.5%.
Take `O=S(=O)(NCCNc1nccc(-n2cnc3ccccc32)n1)c1ccc(C(F)(F)F)cc1`: the growth was 54.5% in assay [1]; 62.7% in [2]; 85.3% in assay [3]; 66.1% in assay [4]; 57.8% in assay [5]; 54.9% in assay [6]. In addition, the growth in assay [7] is 38.2%; in assay [8], 55.4%; in assay [9] it was 69.6%; in assay [10] it was 64.9%; in [11], 71.8%; in assay [12] it was 40.8%. Moreover, the growth in [13] was 71.4%; in assay [14], 64%; in assay [15], 38.2%; in [16], 59.5%; in assay [17] it was 44.7%; in [18] it was 64.8%. The growth in assay [19] was 36.8%.
